Test results taken from PubChem BioAssay (NCATS).
Inconclusive results are not listed. Calls come from the whole dose curve; as a rule, active = well fitted curve in either direction with a large enough effect (not every such curve was filed as active); inconclusive = small, poorly fitted or top-dose-only effect, or another doubt; inactive = flat fitted curve, though single readings scatter.

Assay: NFAT Signaling Pathway (AID 444);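 note: carbachol stimulus at about its EC50 of 1 µM final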
Details: Jurkat NFAT-bla M1, carbachol, beta-lactamase ratio, 5 h; at 17.2 µM (top of the series) unless noted
Method in brief: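 Read-out: CCF4 FRET ratio (460 nm/530 nm) after 1 h RT dye loading, used for %activity and AC50 from titration series. Cells: Jurkat NFAT-β-lactamase/M1 line, treated with compound plus 1 uM carbachol for 5 h, 37 °C.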
% is set by controls: 0 for no effect and ±100 for the full control effect.

Activity change, negative = inhibition, inactive:
Cc1nn(CC(N)=O)c(=O)c2ccccc12 0.254%, COc1ccc(OC)c(C2C(C#N)=C(N)Oc3cc(C)[nH]c(=O)c32)c1 (stereo not given) -4.06%, Cc1ccc2[nH]c(CCN(C)C)c(CC#N)c2c1 8.6%, COc1cc(C2CC(C(F)(F)F)n3ncc(C(=O)O)c3N2)cc(OC)c1OC (stereo not given) -3.76%, CC(=N\O)/C(CN(C)C)=N/O 13%, Cc1cc(=O)oc2cc(OCCSCCN3CCOCC3)ccc12 3.73%, CCCOc1cccc(C2C(C(=O)c3ccc(C)o3)=C(O)C(=O)N2CCCN(C)C)c1 (stereo not given) 10.1%, CSC(=Nc1ccccc1)C1=C(O)COC1=O 4.52%, Cn1c(NCc2cccnc2)nc2c1c(=O)n(Cc1ccccc1F)c(=O)n2C -10.3%, CCCOc1cccc(C2/C(=C(/O)c3ccccc3)C(=O)C(=O)N2CCN(C)C)c1 (stereo not given) 24.1%, COc1ccccc1N(O)C1CC(=O)N(c2ccc(Br)cc2)C1=O (stereo not given) -6.72%, N/C(CCN1CCOCC1)=N/O 2.54%, O=C1C(=O)N(CCCn2ccnc2)C(c2ccccn2)/C1=C(/O)c1ccccc1 (stereo not given) 6.66%, C=CCn1c(SCC(=O)c2ccccc2)nnc1-c1ccc2c(c1)OCO2 16.5%, Cc1ccc(S(=O)(=O)NC(=O)NCc2ccc3c(c2)OCO3)cc1 -5.13%, CSc1nc(N)nc(SCC(=O)CC(=O)OC(C)C)c1C#N 5.87%, CN(C)C(CN1C(=O)C2CC=CCC2C1=O)c1cn(C)c2ccccc12 (stereo not given) 4.1%, COC(=O)CN1C2(C#N)CCCCC2CC2CCCCC21C#N (stereo not given) -12.3%, Cc1ccc(-n2ncc3c(N4CCCC4)ncnc32)c(C)c1 22.5%, COC(=O)CSc1nnc2n(-c3ccc(OC)cc3)c(=O)c3c4c(sc3n12)CCCCC4 -18.9%, COC(=O)c1ccc(C2/C(=C(\O)c3cccc(OC)c3)C(=O)C(=O)N2CCCN(C)C)cc1 (stereo not given) 3.34%, CC12CCC(C(=O)NCCCN3CCOCC3)(OC1=O)C2(C)C (stereo not given) 10.5%, CCN(CC)CCCN1C(=O)C(=O)/C(=C(/O)c2ccc(OC)cc2)C1c1ccco1 (stereo not given) -12.1%, CC(=O)Nc1ccc(OC(=O)CC2SC(=O)NC2=O)cc1 (stereo not given) 11.3%, CC1=C(c2ccc(Cl)cc2)[N+](=O)C(C)(C)N1[O-] 13.4%, CCCCOC(=O)c1[nH]c(C)c(C(=O)OC)c1C 8.05%, O=C(O)CC(C(=O)N(c1ccccc1)c1ccccc1)N1CCOCC1 (stereo not given) -0.593%, COc1cccc(NC(=O)CSC2=C(C#N)C(c3ccco3)C3=C(CCCC3=O)N2)c1 (stereo not given) -16%, O=C(NC1(C(F)(F)F)C(=O)Nc2c1c(=O)[nH]c(=O)n2-c1ccccc1)c1cccnc1 (stereo not given) 8.45%, COC(=O)CSCC(=O)Nc1cc2c(cc1C(C)=O)OCO2 29.7%, CCOC(=O)Oc1ccc2c(c1)C(C)=CC(C)(C)N2C(=O)OCC -5.18%, N#Cc1c(NCCN)nc(NCc2ccccc2)c2c1CCN(Cc1ccccc1)C2 21.6%, Cc1cc(=O)oc2ccc(OCC(=O)N3CCc4ccccc43)cc12 -12%, N/C(=N\S(=O)(=O)c1ccc(Cl)s1)c1ccccc1 -13.4%, CCOC(=O)Cn1c(SC)nc2sc3c(c2c1=O)CC(C)(C)OC3 10.2%, O=C(C1=C(O)C(=O)N(c2ncccn2)C1c1cccc(Cl)c1)c1ccco1 (stereo not given) 22.6%, Cc1ccc(N(CC(O)CN2CCCC2)S(=O)(=O)c2ccc(C)cc2)cc1 (stereo not given) -19.4%, CC(C)Cc1[nH]c(=O)c(C#N)c2c1CCCC2 2.23%, COCCCn1c2nc3ccccc3nc2c2c(=O)n(CC3CCCO3)cnc21 (stereo not given) -12.4%, CCn1cc(/C=N/O)c(C)n1 -4.37%
